Experimental data taken from ChEMBL document CHEMBL3988442, “University of Dundee, Small-Polar-MMV Screening Library” (2021).
The whole screen tested about 69,000 compounds, of which about 950 (1.4%) showed an effect of 50% or more. The sample holds strong results, similar compounds and a random draw of the others, so the mix is not that of the screen.

Tested on: Mycobacterium tuberculosis
Assay: Cornell M. t heat shock assay; note: in the data most compounds retested in dose-response had high values
Type: functional, organism-based
Parameters: dose or concentration left out as unconfirmed

SMILES | Percent Effect
O=C(O)C(F)(F)F.O=C(O)C(F)(F)F.O=C1CC[C@]2(CC[C@@H](NCc3cccnc3)CC2)N1Cc1ccccc1 | -11.79%
Cl.O=C(NC1CCCC1)c1cc(C2CCCNC2)n[nH]1 (stereo unspecified) | 2.974%
COCC(C)NC(=O)c1cn(C(C)(C)C)c2ncccc12 (stereo unspecified) | -8.611%
CCN1CCC2(CC1)OCCN2C(=O)c1cc(Cl)c(OC)c(Cl)c1.Cl | 13.79%
Cc1nc(N2CCCC2)nc2c1CCN(Cc1ccco1)CC2.O=C(O)C(F)(F)F | 66.31%
Cn1nc(CNC(=O)c2ccc(OC(F)(F)F)cc2)c2c1CCOC2 | -19.12%
Oc1cc(C2CCCCN2Cc2cccs2)nc(-c2ccccn2)n1 (stereo unspecified) | 103.7%
OC(CN(Cc1ccccc1)Cc1ccncc1)c1cccs1 (stereo unspecified) | -1.892%
c1cnc(N2CCCC(c3cncc(-n4ccnc4)n3)C2)nc1 (stereo unspecified) | -40.48%
c1ccc(-c2cc(CN3C[C@@H]4CC[C@H](C3)N(CC3CCC3)C4)on2)cc1 | 105.8%
Fc1cc(F)cc(CN2CCC(c3cc4ncccc4cn3)CC2)c1 | 17.06%
CC(C)c1cc(CN2CCC(CC(=O)O)CC2)no1 | 6.455%
COc1ccc2nnc(C(=O)NC3CCCC3)nc2c1 | 57.83%
Cl.Fc1ccc(F)c(CN2CCC(c3cc4ncccc4cn3)CC2)c1 | 103.6%
O=C(CO)N1CCC(F)(F)C2(CCN(c3ccccc3)C2)C1.O=C(O)C(F)(F)F (stereo unspecified) | 34.47%
COc1cccc2sc(N3CC(OC(C)=O)C3)nc12 | 4.303%
CCCc1cc(NCCN2CCNC2=O)n2nccc2n1 | -6.778%
CC(C)c1noc(CS(=O)(=O)Cc2nc(C(C)C)no2)n1 | -44.125%
O=C(O)C(F)(F)F.O=C(O)C(F)(F)F.c1cc(-c2ccc3nc(C4CCN(CC5CC5)CC4)nn3c2)ccn1 | -27.27%
Cc1cnc(CN(C)C2CCN(Cc3nc4ccccc4o3)C2)o1 (stereo unspecified) | -16.63%
CCCC(=O)N(CCCN1CCOCC1)c1nc2c(C)c(C)ccc2s1.Cl | 46.86%
CN(Cc1ccccc1OC(F)(F)F)C(=O)C1CC1 | 6.346%
Cl.c1ccc(CNc2cc(C3CCCNC3)ccn2)nc1 (stereo unspecified) | 18.31%
Cn1cc(C(=O)NCc2cn3c(n2)CN(C2CCOCC2)CC3)cn1.O=C(O)C(F)(F)F | -17.41%
Cn1nnc2c1C(COCc1cccnc1)CN(Cc1ccoc1)C2.O=C(O)C(F)(F)F.O=C(O)C(F)(F)F (stereo unspecified) | -46.31%
Cc1nc(CN2CCO[C@@H]3CN(Cc4ccccn4)CC[C@@H]3C2)cs1.O=C(O)C(F)(F)F.O=C(O)C(F)(F)F | -0.9653%
